Screens (PubChem)
FLuc counter: counter-screen for miR-21 project: firefly luciferase inhibitors or activators; 360,000 compounds, 6.9% hits; P08659; AID 588342; Potency, µM (series often up to 57.5 µM), without a hit: at the highest dose activity change, negative = inhibition, hits mostly inhibitors; purified FLuc, Km substrates, luminescence inhibition;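 also: plate controls were vehicle for no effect and reference inhibitor for full effect; nearly all actives have a fitted effect of over 55% in size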
Target sequence (P08659 whole entry, looked up): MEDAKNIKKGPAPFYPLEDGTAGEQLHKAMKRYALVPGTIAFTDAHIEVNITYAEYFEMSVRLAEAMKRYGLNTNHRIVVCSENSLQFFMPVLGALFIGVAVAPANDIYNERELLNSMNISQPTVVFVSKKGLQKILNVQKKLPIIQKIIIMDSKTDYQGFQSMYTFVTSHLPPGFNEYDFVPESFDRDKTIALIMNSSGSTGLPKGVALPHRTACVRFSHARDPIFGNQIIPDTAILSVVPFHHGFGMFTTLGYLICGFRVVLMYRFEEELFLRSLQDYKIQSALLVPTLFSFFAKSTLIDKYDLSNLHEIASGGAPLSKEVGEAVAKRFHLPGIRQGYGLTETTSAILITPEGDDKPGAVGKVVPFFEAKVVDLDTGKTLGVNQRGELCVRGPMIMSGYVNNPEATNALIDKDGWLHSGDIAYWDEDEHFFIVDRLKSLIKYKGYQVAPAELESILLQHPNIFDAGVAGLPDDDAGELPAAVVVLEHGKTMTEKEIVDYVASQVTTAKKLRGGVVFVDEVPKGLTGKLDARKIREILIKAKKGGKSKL
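Purified P. pyralis luciferase, 10 nM final, with Km-level 10 uM D-luciferin and 10 uM ATP in 50 mM Tris acetate pH 7.5, 10 mM Mg acetate, 0.01% Tween-20, 0.05% BSA; 6-point qHTS titration about 60 µM downward; luminescence read.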
SMN2 splice enh: enhancers of SMN2 splice variant expression; HEK293 SMN2-luciferase splicing reporter, luminescence, 30-36 h; Potency, µM (titrated, usually from 46.1 µM), for the others: at the highest dose activity change, positive = activation, hits mostly activators; 210,000 compounds, 2.8% hits; AID 1458; also: % of control where 0% means no effect; nearly all actives have a fitted effect of over 55% in size
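HEK293 cells carry an SMN2 […]–luciferase reporter in which exon 7 inclusion puts luciferase in frame. Cells were plated 10-12 h before compound addition, then incubated 30-36 h at 37C. ONE-Glo luminescence was read; sodium butyrate at 4.5 mM final served as control.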
ELG1 genotox: induces genotoxicity in HEK293T cells with luciferase-tagged ELG1 | 330,000 compounds, 1.3% hits | Potency, µM (series often up to 46 µM), inactives show top-dose activity change, positive = activation, most hits filed as activators | HEK293T ELG1-luciferase reporter, luminescence, 16 h | AID 504466; also: % of control where 0% means no effect; nearly all actives have a fitted effect of over 60% in size
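Luminescence read-out: rising ELG1-luciferase signal, reflecting elevated ELG1 protein under genetic stress, flags genotoxic compounds. Cells were treated for 16 hr at 37 °C before ONE-Glo detection.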
ELG1 DNA repair: inhibitors of ELG1-dependent DNA repair in HEK293T cells; HEK293T ELG1-luciferase reporter, luminescence, 16 h; DNA damage induced by 5-fluorouridine; Potency, µM (top dose mostly 46.1 µM), without a hit: at the highest dose activity change, negative = inhibition, usual class: inhibitors; 330,000 compounds, 2.3% hits; also: % is scaled to controls: 0 for no effect and ±100 for the full control effect; nearly all actives have a fitted effect of over 55% in size
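Overnight (16 hr) co-exposure of 2,000 cells/well to 5-fluorouridine and compound at 37 °C preceded detection. Luciferase was quantified via ONE-Glo luminescence; loss of signal denotes inhibition.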
NPC1 promoter act: activates the NPC1 promoter. Huh7 NPC1 promoter luciferase reporter, 24 h. 320,000 compounds, 2.4% hits. Potency, µM (doses to about 9.22 µM), for inactives: at the top dose activation, most hits filed as activators; also: % of control where 0% means no effect; nearly all actives have a fitted effect of over 60% in size
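Stable NPC1-promoter luciferase Huh7 line; cpd (DMSO) 24 h, 37 °C, 5% CO2; Amplite luciferase reagent 10 min RT; luminescence readout. qHTS format.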
Rab9 promoter act: activators of Rab9 promoter. AID 485297. Potency, µM (titrated, usually from 9.22 µM), for inactives: at the highest dose activation, negative = inhibition, most hits filed as activators. Huh7 Rab9 promoter-luciferase reporter, luminescence, 24 h. 320,000 compounds, 2.8% hits; also: % of control where 0% means no effect; nearly all actives have a fitted effect of over 60% in size
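Huh7 cells stably carrying Rab9 promoter–luciferase reporter, plated 1500 cells/well, compound added after 2 h and incubated 24 h at 37 °C; luciferase luminescence then read after 10 min with detection reagent.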
* = called active by the depositor; ? = inconclusive; . = not tested or not shown; [ ] = another dose, or the depositor's remark. An excerpt weighted towards active compounds, which were near 9.4% of everything screened. Calls follow the shape of the dose curve; as a rule, active = well fitted curve in the direction sought with a large enough effect; inconclusive = small, poorly fitted or top-dose-only effect, or another doubt; inactive = no such curve, though single readings can be large; an effect the other way counts as inactive or inconclusive. Potency is read from the fitted curve at half-maximal effect.

SMILES | FLuc counter | SMN2 splice enh | ELG1 genotox | ELG1 DNA repair | NPC1 promoter act | Rab9 promoter act
CC(C)c1cc(CNC(=O)CCc2nnc(CCCc3ccccc3)o2)on1 | ? | ? | ? | ? | 13% | 27%
CCOc1ccccc1C(=O)N1CCCCC1CCN1CCOCC1 (stereo not given) | 0% | 8% | . | . | . | .
Cc1cc(C)cc(NC(=O)c2ccc(Cn3nc(C)c(Cl)c3C)o2)c1 | -8% | -27% | -7% | 21µM* | -4% | -2%
CC1=C(C(=O)Nc2ccccc2C)C(c2ccc(C)o2)n2c(s/c(=C/c3ccccc3)c2=O)=N1 (stereo not given) | -14% | -19% | 1% | ? | -1% | -2%
O=C(CN1C(=O)S/C(=C\C=C\c2ccccc2)C1=O)N1CCCCC1 | ? | . | 8% | -7% | -5% | 9%
Cc1cc(C)c(OCC(=O)N(Cc2ccc(N(C)C)cc2)CC2CCCO2)c(C)c1 (stereo not given) | 1% | 5% | . | . | . | .
O=C(CNC(=O)c1ccc(Br)cc1)c1ccccc1 | 4.8µM* | . | ? | ? | 2.8µM* | 2µM*
COc1ccc(CNCc2c(C(=O)O)c(C)n(Cc3ccccc3C)c2C)c(OC)c1 | -11% | -1% | . | . | . | .
O=C(O)c1cccc(S(=O)(=O)Nc2cccc3ccccc23)c1 | 24µM* | . | 4% | ? | 17% | 23%
O=C(c1cc(S(=O)(=O)N2CCOCC2)ccc1F)N(Cc1nnc(-c2ccccc2Cl)o1)C1CC1 | 2% | . | -6% | ? | -2% | 0%
Cc1ccc(-c2cc(C(=O)NCCCn3ccnc3)c3cc(Br)ccc3n2)o1 | 15µM* | -6% | 2% | 1% | -1% | -2%
CCOC(=O)N1CCC(NC(=O)C2CCCN(Cc3nc(-c4cccc(Cl)c4)oc3C)C2)CC1 (stereo not given) | 0% | -64% | -11% | 9.2µM* | -16% | -14%
Cc1cccc(N2CCN(C(=O)C3CCN(S(=O)(=O)c4cccs4)CC3)CC2)c1C | 2% | -5% | . | . | . | .
Cc1nc(Nc2ccc(Cl)cc2)c2nnn(Cc3ccccc3)c2n1 | 5% | . | 0% | -1% | -3% | -1%
Oc1c(Cl)cc(Cl)cc1C=Nc1ccc(N2CCOCC2)cc1 | ? | . | 3% | -9% | 2% | 2%
O=C(Nc1cccnc1)c1cc(-c2cccs2)on1 | 1.7µM* | -12% | 1% | -5% | 0% | ?
Cc1ccc(C(=O)NC(=S)Nc2cccc(-c3nc4ccccc4s3)c2)cc1 | 12µM* | 6% | ? | ? | 15% | 9%
CCc1ccc(N/C(N)=N/c2nc(CSc3ccccn3)cc(=O)[nH]2)cc1 | -5% | . | -5% | 23µM* | -7% | -20%
Cc1ccc(NC(=O)c2cc(C(=O)c3cc(Cl)ccc3O)cn(-c3ccc(C)cc3)c2=O)cc1 | 3% | -65% | -10% | 26µM* | -2% | -12%
Cc1cc(C(F)(F)F)n2ncc(-c3ccc(F)cc3)c2n1 | 0% | -20% | 3% | 0% | -2% | -6%
Oc1ccc2ccccc2c1CNc1ccc(Br)cn1 | 24µM* | . | 13% | ? | -3% | 1%
CC[n+]1c(/C=C/Nc2ccccc2)sc2ccccc21 | 1% | -20% | -2% | -22% | 0% | -5%
COc1cccc([C@@H]2Oc3ccc(OC)cc3C(=O)[C@H]2OC(=O)Nc2ccc(OC(F)F)cc2)c1 | . | -3% | . | . | . | .
CCCCC/C=C\C[C@@H](O)/C=C/C=C/C=C/[C@@H](O)CCCC(=O)O | . | 11% | . | . | . | .
Cc1cc(NC(=O)c2cc(-c3ccc(Br)cc3)on2)no1 | -1% | 10% | 4% | 2% | -2% | -1%
SMILES | FLuc counter | SMN2 splice enh | ELG1 genotox | ELG1 DNA repair | NPC1 promoter act | Rab9 promoter act
C=CCn1c(SCC(=O)c2cc(C)n(Cc3cccs3)c2C)nnc1-c1ccncc1 | 19µM* | -14% | -6% | 16µM* | 2% | -1%
Cc1ccc(-n2ncc3c(N4CCC(Cc5ccccc5)CC4)ncnc32)cc1C | -2% | . | . | . | . | .
O=C(CSc1ncccc1C(=O)O)c1cccc(C(F)(F)F)c1 | 24µM* | ? | ? | ? | 19% | ?
COCCNC(=O)C1CC(c2ccc([N+](=O)[O-])cc2)=NO1 (stereo not given) | 4% | 13% | 2% | 4% | -2% | -6%
C=C1C=C(C(F)F)n2ncc(C(=O)Nc3ccc(C(C)CC)cc3)c2N1 (stereo not given) | 0% | . | . | . | . | .
c1ccc(-c2cnc(CSc3nnc4ccccn34)o2)cc1 | 11µM* | 11µM* | 4.1µM* | ? | 1.6µM* | 1µM*
COc1ccc2nc(SCC(=O)Nc3ccc4[nH]c(=O)[nH]c4c3)[nH]c2c1 | 15µM* | . | -2% | 5% | 1% | -2%
O=C(CSc1nnc2ccccn12)Nc1ccc2c(c1)OCCO2 | ? | . | ? | ? | ? | 2.5µM*
C/C(=N/O)[C@@H]1C[C@H](CC(=O)O)C1(C)C | . | -14%[9.22 µM] | . | . | . | .
Cc1cc(NC(=O)c2ccc(-c3ccccc3F)o2)no1 | 15µM* | 13µM* | ? | ? | 3.5µM* | 4.5µM*
CCOC(=O)N/N=C\c1cccc(OC)c1OC/C=C/c1ccccc1 | 9.5µM* | . | -4% | -4% | 4% | 9%
O=C(CSCc1ccc(Cl)cc1)Nc1ccc2c(c1)OCCO2 | 24µM* | -15% | 13% | ? | 19% | 10%
O=C(c1ccncc1)N1CCC2(CCCN(c3ccncc3)C2)CC1 | . | 1% | . | . | . | .
COC(=O)C(C)Oc1ccc2cc(-c3ccccc3)c(=O)oc2c1 (stereo not given) | 24µM* | . | 3% | ? | -1% | -4%
COc1cc(C2Nc3cccc4cccc(c34)N2)ccc1O | 13µM* | . | -2% | -9% | ? | 18%
CC(C)Cn1c(N)c(C(=O)COC(=O)c2cccc(F)c2)c(=O)n(C)c1=O | 3% | -29% | -4% | ? | 1% | -4%
CCn1nc(C(=O)Nc2nc3ccc(C)cc3s2)c2ccccc2c1=O | -3% | 0% | 2% | 4% | -4% | -4%
Cn1cccc1C(=O)N1CCC2(CC1)CN(C(=O)Nc1cccc(C#N)c1)C2 | . | -9% | . | . | . | .
Cn1c(C(=O)NCc2ccccn2)cc2c(=O)n3ccccc3nc21 | 15µM* | 14µM* | ? | ? | ? | 2µM*
CN(c1nc(-c2ccc(Br)cc2)cs1)C1CCS(=O)(=O)C1 (stereo not given) | 24µM* | 18% | 5% | 18% | ? | ?
Cc1cccc(NC(=O)Cn2nnc3ccccc32)c1 | ? | 2% | ? | ? | 2.8µM* | 2.8µM*
CC1CN(S(=O)(=O)c2ccc(C(=O)Nc3nnc(-c4ccccn4)o3)cc2)CC(C)O1 (stereo not given) | -13% | -19% | 0% | -8% | 1% | 6%
COc1ccc(-c2ccc(C(=O)O)o2)c([N+](=O)[O-])c1 | -20% | 13% | -3% | 8% | -4% | -2%
CCC(CC)C(=O)Nc1cc(-c2nc3cccnc3s2)ccc1C | 12µM* | . | . | . | . | .
O=C(Nc1ccc2c(c1)N(C1CCCC1)C(=O)c1ccccc1S2)c1ccc(F)cc1 | -8% | . | . | . | . | .
